High-throughput results from PubChem BioAssay.
The entries come from a sample that favours hits as a whole.
TbPYK inhibitor – qHTS of Trypanosoma Brucei Inhibitors; 410,000 compounds, 0.12% hits; Potency, µM (highest dose often 76.8 µM), for inactives: at the top dose activity, negative = inhibition, usual class: inhibitors; TbPYK enzyme, Kinase-Glo Plus ATP luminescence, 45 min; active = well fitted curve in the direction sought with a large enough effect; inconclusive = small, poorly fitted or top-dose-only effect, or another doubt; inactive = no such curve, though single readings can be large; an effect the other way counts as inactive or inconclusive; note: potency is the fitted concentration of half-maximal effect; % is set by controls: 0 for no effect and ±100 for the full control effect; nearly all actives have a fitted effect of over 50% in size
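Luminescent Kinase-Glo Plus end-point after 45 min room-temperature reaction of T. brucei pyruvate kinase started with 130 uM ADP (final). Buffer TEA 50 mM pH 7.2 with KCl, MgCl2, BSA, Tween-20; titration-based qHTS with fitted concentration-effect curves.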
SARS PLP yeast – qHTS of Yeast-based Assay for SARS-CoV PLP | S. cerevisiae expressing SARS-CoV PLpro, growth rescue | Potency, µM (top dose mostly 32.9 µM), for inactives: at the highest dose activity, positive = growth rescue, most hits filed as activators | 330,000 compounds, 0.19% hits | AID 485353, 2010; note: potency is the fitted concentration of half-maximal effect; 0% is about no effect; nearly all actives have a fitted effect of over 55% in size
LmPK inh – qHTS Assay for Inhibitors of Leishmania Mexicana Pyruvate Kinase (LmPK). Q27686. purified LmPK, Kinase-Glo ATP luminescence, 1 h. Potency, µM (highest dose often 57.5 µM), for the others: at the highest dose activity change, negative = inhibition, usual class: inhibitors. 290,000 compounds, 0.37% hits. AID 1721, 2009; active = well fitted curve in the direction sought with a large enough effect; inconclusive = small, poorly fitted or top-dose-only effect, or another doubt; inactive = no such curve, though single readings can be large; an effect the other way counts as inactive or inconclusive; note: potency is the fitted concentration of half-maximal effect; % is set by controls: 0 for no effect and ±100 for the full control effect
Target sequence (Q27686 whole entry, looked up): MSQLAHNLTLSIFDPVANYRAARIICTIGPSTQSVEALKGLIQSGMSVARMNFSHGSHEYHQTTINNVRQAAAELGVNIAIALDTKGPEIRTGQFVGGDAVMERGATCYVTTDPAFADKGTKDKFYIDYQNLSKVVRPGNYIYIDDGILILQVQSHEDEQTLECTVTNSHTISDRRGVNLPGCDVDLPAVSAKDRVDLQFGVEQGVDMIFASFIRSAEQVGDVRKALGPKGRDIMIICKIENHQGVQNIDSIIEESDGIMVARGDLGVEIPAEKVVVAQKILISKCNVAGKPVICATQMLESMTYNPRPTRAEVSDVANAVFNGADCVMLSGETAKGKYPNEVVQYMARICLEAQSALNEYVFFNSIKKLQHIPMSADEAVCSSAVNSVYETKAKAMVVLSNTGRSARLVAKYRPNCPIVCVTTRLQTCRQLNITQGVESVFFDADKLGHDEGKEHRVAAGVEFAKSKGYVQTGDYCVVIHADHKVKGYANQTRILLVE
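ATP generated from ADP (0.1 mM) and PEP (0.5 mM) by 0.1 nM LmPK over 1 h at room temperature (pH 7.2 imidazole buffer) was detected by coupled luciferase luminescence. Values were normalized to uninhibited and no-enzyme wells.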
Shiga inhibitor – A qHTS for Small Molecule Inhibitors of Shiga Toxin. Vero cells, Shiga toxin protein synthesis inhibition reporter. inhibition, % at 38.7 µM. 290,000 compounds, 9.2% hits; in the data active = inhibition mostly above about 28%, no sharp cut-off; inactive = mostly below about 43%; note: 0% is about no effect
CHX counter – Cycloheximide Counterscreen for Small Molecule Inhibitors of Shiga Toxin. max response, %. AID 2314, 2010. cell reporter, cycloheximide protein synthesis inhibition counterscreen. 300,000 compounds, 12% hits; in the data active = max response mostly above about 13%, no sharp cut-off; inactive = mostly below about 14%; note: read at 38.3 µM for the half of the compounds with a filed dose; 0% is about no effect
NS1 inh – qHTS Assay for Inhibitors of Influenza NS1 Protein Function; Potency, µM (series often up to 46.1 µM), for the others: at the top dose activity, positive = more growth; 270,000 compounds, 0.4% hits; AID 2326, 2010; note: potency is the fitted concentration of half-maximal effect; actives are rising curves; nearly all actives have a fitted effect of over 50% in size
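Compounds were scored for reversing the slow growth caused by influenza A NS1 in S. cerevisiae, measured by optical density at 600 nm. Assay medium contained 2% galactose at pH 6.0; NS1-free yeast of the same strain were the positive control.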
* marks the source's active call; other numbers are inactive results; ? = inconclusive; / = no result given; [ ] = another dose, or the depositor's remark. Unless noted, calls come from the whole dose curve.

SMILES	TbPYK inhibitor	SARS PLP yeast	LmPK inh	Shiga inhibitor	CHX counter	NS1 inh
COc1cccc(CC(=O)Nc2c(C(=O)N3CCN(c4ccccc4)CC3)oc3ccccc23)c1	1%	/	/	/	/	/
COCCNC(=O)c1ccc(N2CCCCC2)c(NS(=O)(=O)c2ccc(C)cc2)c1	-12%	2%	6%	-1	16*	-11%
CC(=O)c1ccc(N2CCN(C(=O)C3CCN(S(=O)(=O)c4ccc(Br)s4)CC3)CC2)cc1	1%	/	/	/	/	/
CC1CCc2c(sc(/N=C/c3ccco3)c2C(N)=O)C1 (centres undefined)	-6%	-1%	-1%	74*	38*	-7%
CCCCCc1c(-c2ccc(Br)cc2)ncn1CCc1ccccc1OC	1%	/	/	/	/	/
CN(C)c1ccc(C(=O)OCC(=O)c2cccs2)cc1	-8%	7%	2%	71*	45*	-4%
O=C(O)C1C2C=CC(C2)C1C(=O)NCCc1ccccc1 (centres undefined)	14%	-2%	-1%	30*	12	7%
Cn1cc(S(=O)(=O)Nc2cccc3ccccc23)c(=O)n(C)c1=O	-8%	4%	2%	-8	3	2%
C=CCOc1ccccc1CNc1ccc2c(c1)OCCO2	-10%	-4%	-1%	53*	27*	/
Cc1c(C(=O)N2CCN(c3ccccc3)CC2)oc2c(F)cccc12	-6%	-14%	0%	45	32*	-9%
COc1ccc(NC(=S)N2CCC(C(O)(c3ccccc3)c3ccccc3)CC2)cc1	10%	-2%	0%	-12	-3	?
C=CCN1C(=O)C(=O)N(Cc2nc3ccccc3s2)C1=O	-2%	-1%	0%	77*	34*	5%
COc1ccccc1-c1noc2c1C(=O)N(Cc1cn(Cc3ccccc3)nn1)CC2	-9%	/	/	/	/	/
COc1ccc(NC(=O)COc2ccccc2)c(OC)c1	-2%	-1%	-9%	51*	34*	-3%
Cc1cccc(NC(=O)NC(C)CCc2ccccc2)c1 (centres undefined)	0%	-4%	0%	13	21*	-30%
Cn1ccnc1SCC(=O)Nc1ccc(Oc2ccccc2)cc1	-14%	-7%	-8%	55	24*	-46%
COc1ccccc1-n1c(-c2cn(C)nc2C)n[nH]c1=S	?	-1%	22µM*	14	-2	13%
Cn1nccc1C(=O)N1CCCC(C(=O)c2cccc3ccccc23)C1 (centres undefined)	-9%	-2%	-2%	7	16	-4%
O=C(N=C1N=C2C=CC=CN2Cc2ccccc21)c1ccc(S(=O)(=O)N2CCOCC2)cc1	-1%	0%	-25%	154*	33*	/
CCNC(=S)N/N=C/c1cn(Cc2ccccc2F)c2ccccc12	-1%	30%	7%	24	17*	?
Cc1cc(C(=O)Cn2nc(C(=O)O)c3ccccc3c2=O)c(C)n1-c1ccc(OC(F)F)cc1	-6%	0%	-3%	19	4	-38%
Cc1ccc2cc3cc(C(=O)NCc4ccco4)oc3nc2c1	2%	-1%	2%	32*	23*	1%
O=C(NC1CCCCC1)c1ccc(Cn2c(SCc3cccc(F)c3)nc3cccnc32)cc1	-1%	/	/	/	/	/
O=C(Cn1ncc2c3ccccc3n(Cc3ccc(Cl)cc3)c2c1=O)NCc1cccs1	2%	/	/	/	/	/
CC(C)(C)c1ccc(-n2ncc3c2CCCC3NC(=O)CCCn2cncn2)cc1 (centres undefined)	0%	-2%	0%	-6	11	-17%
SMILES	TbPYK inhibitor	SARS PLP yeast	LmPK inh	Shiga inhibitor	CHX counter	NS1 inh
CN(C)C1=NC[C@H](Cc2ccccc2)N1CC1CCCCCC1	1%	-5%	/	/	/	/
COc1ccc(-c2cc3nc(C4CCN(C(=O)OC(C)(C)C)CC4)c(C(=O)Nc4cc(Cl)cc(Cl)c4)cn3n2)cc1	-6%	/	/	/	/	/
COc1ccc(-n2c(=O)[nH]cc(C(=O)Nc3ccc4c(c3)OCCO4)c2=O)cc1OC	-4%	-5%	1%	15	-4	16%
Cc1cc(C)n(-c2nc(NCCO)c3c4c(sc3n2)CCCC4)n1	-10%	-10%	5%	26	24*	-97%
CN1C(=O)N(c2nnc(C(C)(C)C)s2)C(=O)C1c1ccccc1 (centres undefined)	-2%	1%	3%	6	4	0%
CCOc1cc(/C=C(/C#N)c2nc3ccccc3[nH]2)ccc1Oc1ccc([N+](=O)[O-])cn1	-4%	-1%	-1%	17	11*	9%
O=C(CCNc1ccc(F)cc1)c1cccc([N+](=O)[O-])c1	-6%	-27%	6%	-5	12	-32%
COc1ccc(CCNC(=O)C2CCC(CNS(=O)(=O)c3ccc(C)cc3)CC2)cc1OC (centres undefined)	0%[15.4 µM]	/	/	/	/	/
CCOc1ccc2nc(C(C)O)[nH]c2c1 (centres undefined)	-1%	2%	-3%	-7	1	3%
O=C(N/N=C/c1ccccc1O)C(=O)N1CCCCCC1	1%	27%	-9%	21	20*	-41%
Cc1cc(/C=C2\SC(=S)N(C)C2=O)c(C)n1-c1cccc(O)c1	-1%	-2%	-8%	107*	59*	0%
CCOC(=O)CSc1ccc(-c2nc3ccccc3[nH]2)cn1	-3%	-2%	?	34	19	-102%
O=C(O)c1cccc(NC(=O)c2cn(-c3ccccc3)nc2-c2cc3ccccc3o2)c1	-8%	19%	2%	-5	-2	12%
CCOC(=O)C#CC(CCc1ccccc1)OS(N)(=O)=O (centres undefined)	-10%	-12%	1%	-5	-3	8%
COc1ccc(NC(=O)CSc2nc(-c3cc(OC)c(OC)c(OC)c3)[nH]c2-c2ccc(F)cc2)cc1	7%	/	/	/	/	/
Cc1cc(C)n(CCNC(=O)c2cc(COc3ccc(F)cc3Cl)on2)n1	3%	3%	1%	3	4	-8%
COc1ccc(S(=O)(=O)Nc2cccc(-c3ccc(N4CCCCCC4)nn3)c2)cc1	-7%	/	/	/	/	/
COc1cccc(-c2noc(C3CCCN(C(=O)Cc4ccccc4)C3)n2)c1 (centres undefined)	4%	-3%	-2%	24	23*	-10%
Cc1[nH]n(-c2ccccc2)c(=O)c1N=Nc1cccc(Cl)c1	11%	3%	-1%	15	3	11%
CC(C)N(CCNC(=O)c1ccc(OCC2CCCO2)cc1)C(C)C (centres undefined)	3%	0%	-8%	-18	-3	-6%
COC(=O)C1CCN(C(=O)c2sc3nc(-c4ccc(F)cc4)cn3c2C)CC1	8%	-1%	1%	37*	16*	-9%
O=S(=O)(c1cccs1)N1CCN(Cc2nc3ccccc3s2)CC1	-4%	1%	2%	49*	38*	-16%
CCN(CC)CCOc1c(Br)ccc2c1sc1nc3n(c(=O)c12)CCC3	0%	0%	-6%	1	-4	-31%
CC(NC(=O)Cn1c(-c2cccs2)cc2cc(F)ccc21)c1ccccc1 (centres undefined)	3%	/	/	/	/	/
